From PubChem BioAssay AID1917 (Vanderbilt High Throughput Screening Facility, 2009)
Out of some 3,000 compounds screened, about 1,600 (53%) were called active. Not shown: some 10% with an inconclusive outcome. So high a share suggests a set chosen from earlier hits. Only a sample is shown. A number with no mark means an inactive call.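 How the source made its calls: active means Flux at 10 µM at least 3 SD below or above vehicle control mean in one or both replicates; inconclusive means no clear call, values can overlap the other calls; inactive means the rest.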

What follows are compounds tested against ATP-sensitive inward rectifier potassium channel 1 (Homo sapiens) (UniProt P48048) (assay: retested modulators of human Kir1.1 channel – cell-based, thallium flux, duplicate, resupplied hits, confirmation (AID 1917)). Details: ROMK thallium flux, fluorescence ratio; at 10 µM; stronger effect = lower value.
ATP-sensitive inward rectifier potassium channel 1 (Homo sapiens), sequence (P48048 whole entry, looked up): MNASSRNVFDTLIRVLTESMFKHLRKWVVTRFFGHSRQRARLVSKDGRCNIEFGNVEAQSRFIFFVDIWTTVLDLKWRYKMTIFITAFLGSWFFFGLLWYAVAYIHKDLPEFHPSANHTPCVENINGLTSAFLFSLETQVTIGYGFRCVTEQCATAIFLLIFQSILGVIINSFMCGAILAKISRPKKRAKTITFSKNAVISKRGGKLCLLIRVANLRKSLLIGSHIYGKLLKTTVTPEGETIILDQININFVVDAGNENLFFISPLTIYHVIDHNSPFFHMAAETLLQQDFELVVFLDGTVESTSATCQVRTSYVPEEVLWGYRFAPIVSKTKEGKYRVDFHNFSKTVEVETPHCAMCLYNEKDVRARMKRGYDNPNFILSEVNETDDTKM

| SMILES | normalized thallium flux (F/F0 slope) |
| --- | --- |
| CCOc1ccc2nc(N3CCCN(C(=O)Nc4ccccc4C)CC3)c(C#N)cc2c1 | 0.0592 (active) |
| COc1ccc(C(CCNCc2ccccc2F)c2ccc(F)cc2)cc1 (stereo not drawn) | 0.0609 (active) |
| Cc1ccc2c(=O)oc(N(C)C)nc2c1 | 0.0826 |
| CSc1nc2nc3c(c(=O)n2[nH]1)CCC3 | 0.0761 |
| O=C(CCl)N(Cc1cccc([N+](=O)[O-])c1)c1cccc(Cl)c1 | 0.0469 (active) |
| O=C(CN1CCOCC1)N/N=C/c1ccc(-c2ccc(Br)cc2)o1 | 0.0674 (active) |
| C=CCn1cnc2scc(-c3ccccc3)c2c1=O | 0.049 (active) |
| O=C1c2cccc3c([N+](=O)[O-])ccc(c23)C(=O)N1CC1CCCO1 (stereo not drawn) | 0.0565 (active) |
| Cc1nnnn1/C(=C\c1ccccc1)C(=O)OCC(=O)N1CC2(C)CC1CC(C)(C)C2 (stereo not drawn) | 0.0442 (active) |
| CCOC(=O)N/N=C1\CC(C)S(=O)(=O)c2ccc(Cl)cc21 (stereo not drawn) | 0.0738 |
| CCCOc1ccc(C(=O)C(CCC(CNCC)C(=O)c2ccc(OCCC)cc2)CNCC)cc1 (stereo not drawn) | 0.0393 (active) |
| Cc1cc(C(C)(C)C)oc1C(=O)N(CC(=O)NC1CCCC1)Cc1ccc(Cl)cc1 | 0.0748 |
| Cc1ccc(C(=O)C[n+]2cc(-c3ccccc3)n3c2CCCCC3)cc1 | 0.0564 (active) |
| CNC(=O)/C(C#N)=C/c1c(F)cccc1Cl | 0.0423 (active) |
| CCCN(CCC)CC(O)COc1ccccc1C(=O)Nc1ccccc1 (stereo not drawn) | 0.055 (active) |
| NC(=O)c1ccccc1N(Cc1ccccc1)S(=O)(=O)c1ccccc1 | 0.0757 |
| O=C(Cc1ccc(Br)cc1)N1CCN(c2ccccn2)CC1 | 0.0628 (active) |
| O=C(Nc1nnc(SCc2ccccc2Cl)s1)c1cccc([N+](=O)[O-])c1 | 0.0638 (active) |
| CCOc1ccc2nc(Cl)c(C3CC(c4ccccc4)=NN3C(=O)c3cccs3)cc2c1 (stereo not drawn) | 0.084 |
| CC(C)(c1ccccc1)c1ccc(OCCN)cc1 | 0.0605 (active) |
| CC1CCCN(S(=O)(=O)c2ccc(N(C(=O)c3cnccn3)C(C(=O)NC3CCCCC3)c3cccs3)cc2)C1 (stereo not drawn) | 0.0633 (active) |
| CCOC(=O)c1c(NC(=O)CCl)sc(C(=O)N(CC)CC)c1C | 0.0722 |
| Cc1ccccc1CCN(CC(=O)NC1CCCCC1)C(=O)c1csnn1 | 0.0568 (active) |
